MPTP inh – blocks calcium-induced mitochondrial swelling; actives 1.4% (n = 360,000); AID 602449; inhibition, % at 10 µM; isolated mouse mitochondria, Ca2+ swelling absorbance, 30 min;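 active = inhibition of 50% or more, scaled per plate between neutral and stimulator controls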;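 note: 0% = DMSO wells given calcium and 100% = 1 mM EGTA wells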
KLK7 zymogen act – activates the human kallikrein-7 zymogen; activation, % at 7 µM; purified proKLK7, EDANS-DABCYL substrate fluorescence; 100% is mature enzyme control, 0% vehicle; actives 0.9% (n = 370,000); AID 652039;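 active = activation above the mean of all tested compounds plus 3 SD, computed per campaign excluding outliers beyond control limits, cut at about 13% in these data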
ADAM10 inh – inhibitors of human ADAM10. actives 0.62% (n = 370,000). inhibition, % at 7 µM. AID 720582. recombinant ADAM10, EDANS/DABCYL FRET peptide cleavage, 3 h. O14672;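 active = inhibition above a per-campaign cutoff equal to the mean of compounds falling between control-based bounds plus 3 SD, cut at about 20% in these data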;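 note: 0% = DMSO wells while the 100% control is not disclosed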
Target sequence (O14672 214-748 limits assumed): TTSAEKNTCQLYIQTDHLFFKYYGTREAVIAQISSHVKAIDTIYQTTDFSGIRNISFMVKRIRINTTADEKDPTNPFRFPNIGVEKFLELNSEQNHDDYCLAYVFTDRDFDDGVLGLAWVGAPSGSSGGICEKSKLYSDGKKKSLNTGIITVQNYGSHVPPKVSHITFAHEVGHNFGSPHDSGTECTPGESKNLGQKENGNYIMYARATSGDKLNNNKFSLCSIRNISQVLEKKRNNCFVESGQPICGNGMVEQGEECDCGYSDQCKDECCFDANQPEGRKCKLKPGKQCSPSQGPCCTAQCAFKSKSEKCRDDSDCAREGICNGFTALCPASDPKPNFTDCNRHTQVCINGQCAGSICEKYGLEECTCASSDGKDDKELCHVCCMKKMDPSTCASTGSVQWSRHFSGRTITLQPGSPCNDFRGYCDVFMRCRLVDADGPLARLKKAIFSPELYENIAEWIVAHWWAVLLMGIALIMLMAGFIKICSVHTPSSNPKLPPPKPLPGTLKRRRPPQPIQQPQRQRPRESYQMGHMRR
ADAM17 inh – ADAM17 inhibition, QFRET primary screen; recombinant ADAM17, EDANS/DABCYL FRET peptide cleavage; P78536; inhibition, % at 6.95 µM; actives 0.83% (n = 370,000); AID 720648;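 active = inhibition above the mean of compounds lying between control limits plus 3 SD, set per campaign, cut at about 8.5% in these data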;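 note: 0% = DMSO-only wells as the low control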
Pemphigus Ab inh – blocks pemphigus antibody binding to human desmoglein-3. actives 0.48% (n = 310,000). binding (percent of control), % at 10 µM. P32926. DSG3-coupled beads, scFv-anti-DSG3-GFP binding, flow cytometry; stronger effect = lower value;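 active = binding more than 3 SD below its plate's average and above zero; inconclusive = below that plate limit but binding exactly zero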;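 note: hits lower antibody fragment binding to DSG3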
rCAG binder – binds r(CAG) RNA repeats. r(CAG) RNA repeat, TO-PRO-1 dye displacement fluorescence. inhibition, % at 3 µM. actives 1.3% (n = 370,000);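 active = inhibition above the plate cutoff, the mean of all test compounds on that plate plus 3 SD, cut at about 35% in these data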;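 note: 0% = DMSO alone and 100% = 100 µM mitoxantrone as full dye displacement; higher means more dye released from RNA so lower well fluorescence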
proKLK7 act conf – proKLK7 activation, confirmation | actives 68% (n = 3,200) | purified proKLK7, EDANS-DABCYL substrate fluorescence; scaled: vehicle 0, mature enzyme 100 | shares compounds with KLK7 zymogen act | activation, % at 7 µM | AID 686949;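 active = activation, as change over the incubation, above the mean of all tested compounds plus 3 SD, cut at about 13% in these data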
EDANS interfere – fluorescence interference counter-screen for KLK7 activators; EDANS-DABCYL substrate fluorescence interference, no enzyme, 4 h; solvent 0%, active enzyme control 100%; activation, % at 7 µM; AID 686952; actives 80% (n = 3,200); shares compounds with KLK7 zymogen act;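 active = activation above the all-compound mean plus 3 SD, ignoring values outside control-based bounds, cut at about 4.8% in these data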;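 note: value is the 4 h activation minus the activation read at time zero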
EDANS interf – counter-screen for kallikrein-7 activators: EDANS-DABCYL interference, dose response; shares compounds with KLK7 zymogen act; EDANS-DABCYL peptide fluorescence interference, no enzyme; EC50, µM; actives 20% (n = 250);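 active = compounds that raise the fluorescence signal in this interference counterscreen, with EC50 at or below 10 µM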;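 note: intact quenched peptide substrate alone read at 355 nm excitation and 520 nm emission; signal is fluorescence gain from T0 to T4 after four hours at room temperature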
An asterisk follows results filed as active; i = inactive; ? = inconclusive; . = no result given. Only some compounds are listed: those with a hit (about 4.7% of all), similar ones and a draw of the others.

SMILES	MPTP inh	KLK7 zymogen act	ADAM10 inh	ADAM17 inh	Pemphigus Ab inh	rCAG binder	proKLK7 act conf	EDANS interfere	others
CCOC(=O)C1=C[C@@H](C(C)(C)C)N(S(=O)(=O)c2ccc([N+](=O)[O-])cc2)[C@H]1c1ccccc1Cl	.	-1	-4	-3	.	5	.	.
CC(C)(C)CC(=O)Nc1cccc(-c2cn3cccnc3n2)c1	2	25*	i	i	92	-2	16*	19*
O=C(Nc1cccnc1)C1Cc2c(-c3ccco3)ccnc2O1 (stereo not given)	-1	0	-9	-2	.	1	.	.
CSc1nnc(-c2cccn(Cc3ccccc3)c2=O)o1	-2	13*	i	i	104	-1	26*	38*
COc1cccc2c(=O)c3c(cnn3C)n(C)c12	-2	49*	i	i	98	1	68*	67*
N#CCn1cc(/C=N/NC(=O)c2cc3c(ccc4ccccc43)o2)c2ccccc21	1	35*	-101	-52	91	12	-36	-3
CC(C)OCCCn1c(=NC(=O)c2cccs2)c(C#N)cc2c(=O)n3ccccc3nc21	1	54*	i	i	112	5	68*	63*
O=C(c1cccc(S(=O)(=O)Nc2ccccc2Cl)c1)N1CCC1	0	-1	-5	-1	106	-1	.	.
Cc1cc(=O)n2c3c(c4c(cc13)c(CN(C)C)cc(=O)n4C)OC2	-2	30*	-197	-51	95	-1	15*	17*
COc1ccc(/C=C/c2cc(C(=O)O)c3ccccc3n2)cc1	1	13*	-104	-31	103	4	72*	72*
COc1ccc(CC(=O)Nc2ccc(S(=O)(=O)Nc3cc(OC)nc(OC)n3)cc2)cc1	0	0	-5	-3	99	20	.	.
CCCCN1CCCOc2cc(Br)ccc2S1(=O)=O	.	1	0	-1	.	-2	.	.
Cc1nnc2nc(N)[nH]n2c1=O	.	0	-13	-7	.	1	.	.
C=CCn1c(-c2cccs2)nc2nc3ccccc3nc21	1	22*	i	i	.	5	70*	82*
Cc1cc(NCCN2CCOCC2)n2c(nc3ccccc32)c1C#N	2	16*	i	-214	.	-1	-97	-170
C/C(=N\NC(=O)CNc1cccc2ccccc12)c1ccccc1	0	46*	i	-155	97	3	2	2
C#CCN(C[C@@H]1[C@@H](OC(=O)NC2CC2)[C@@H](OC(=O)NC2CC2)Cn2c(=O)n(CCCCCC)c(=O)n21)S(=O)(=O)c1ccc(C)cc1	-1	0	13	4	.	5	.	.
COc1ccc(OC)c(/C=N\NC(=O)c2c(C)nc3cc(C)ccn23)c1	1	16*	i	-481	111	-2	24*	-10	EDANS interf=>70
c1cc2ccn(CC3CC3)c2cc1-c1ccc2ccn(CC3CC3)c2c1	.	-2	-100	-32	.	6	.	.
CCn1ccnc1CN1CCCC(C(=O)c2ccc3cc(OC)ccc3c2)C1 (stereo not given)	3	36*	-376	-145	124	-6	-3	-6
CC(=O)N=c1c(C#N)cc2c(=O)n3ccccc3nc2n1CCCOC(C)C	0	35*	i	i	102	-1	-6	-2
COC(=O)[C@@]12CCCCC=C1N(CCc1ccc(Cl)cc1)C(=O)[C@H]2CC(=O)NCCc1ccccc1OC	.	0	-4	-3	.	7	.	.
CCOC(=O)C(=O)N(C)c1c(CC)nc2c(OCc3ccccc3OC)cccn12	0	0	-6	-1	.	1	.	.

Bioassay records from PubChem BioAssay.
